Laboratory results reported in publication PMC4336329 (PLoS ONE, 2015).
The campaign covered roughly 310,000 compounds. About 14,000 (4.5%) showed an effect of 50% or more. Effects have a minus sign here. The full list was thinned out, with strong results kept by preference.

molecular target: human ether-à-go-go-related gene (hERG) potassium channel (human, UniProt Q12809); test: primary screen, population patch clamp on CHO cells stably expressing hERG; higher = less effect of the substance
Experimental: Briefly, Chinese hamster ovary (CHO) cells stably expressing the hERG channel were dislodged from tissue culture flasks and dispensed into PPC plates. […] During the recording, background leak currents were estimated by a 100 ms step to -80 mV from an initial holding potential of -70 mV and subtracted from the subsequent current measurement. The campaign was conducted in two phases using slight differences in recording protocol. In the first phase, the initial voltage pulse used a 100 ms step to -30 mV from a holding potential of -70 mV, a 2 s conditioning step to +25 mV, and a 2 s test step to -30 mV. During the second phase of the screen, the potential during the conditioning step was raised to +45 mV. In both phases of the campaign, a secondary voltage pulse was applied using the same parameters as the second phase initial pulse. The initial and secondary pulses were applied in the absence of compound, and upon application of 1 μM and 10 μM test concentrations. […]
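Also: peak tail current of the secondary pulse compared with the same well before compound.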

Chain of human ether-à-go-go-related gene (hERG) potassium channel (Q12809 whole entry, looked up): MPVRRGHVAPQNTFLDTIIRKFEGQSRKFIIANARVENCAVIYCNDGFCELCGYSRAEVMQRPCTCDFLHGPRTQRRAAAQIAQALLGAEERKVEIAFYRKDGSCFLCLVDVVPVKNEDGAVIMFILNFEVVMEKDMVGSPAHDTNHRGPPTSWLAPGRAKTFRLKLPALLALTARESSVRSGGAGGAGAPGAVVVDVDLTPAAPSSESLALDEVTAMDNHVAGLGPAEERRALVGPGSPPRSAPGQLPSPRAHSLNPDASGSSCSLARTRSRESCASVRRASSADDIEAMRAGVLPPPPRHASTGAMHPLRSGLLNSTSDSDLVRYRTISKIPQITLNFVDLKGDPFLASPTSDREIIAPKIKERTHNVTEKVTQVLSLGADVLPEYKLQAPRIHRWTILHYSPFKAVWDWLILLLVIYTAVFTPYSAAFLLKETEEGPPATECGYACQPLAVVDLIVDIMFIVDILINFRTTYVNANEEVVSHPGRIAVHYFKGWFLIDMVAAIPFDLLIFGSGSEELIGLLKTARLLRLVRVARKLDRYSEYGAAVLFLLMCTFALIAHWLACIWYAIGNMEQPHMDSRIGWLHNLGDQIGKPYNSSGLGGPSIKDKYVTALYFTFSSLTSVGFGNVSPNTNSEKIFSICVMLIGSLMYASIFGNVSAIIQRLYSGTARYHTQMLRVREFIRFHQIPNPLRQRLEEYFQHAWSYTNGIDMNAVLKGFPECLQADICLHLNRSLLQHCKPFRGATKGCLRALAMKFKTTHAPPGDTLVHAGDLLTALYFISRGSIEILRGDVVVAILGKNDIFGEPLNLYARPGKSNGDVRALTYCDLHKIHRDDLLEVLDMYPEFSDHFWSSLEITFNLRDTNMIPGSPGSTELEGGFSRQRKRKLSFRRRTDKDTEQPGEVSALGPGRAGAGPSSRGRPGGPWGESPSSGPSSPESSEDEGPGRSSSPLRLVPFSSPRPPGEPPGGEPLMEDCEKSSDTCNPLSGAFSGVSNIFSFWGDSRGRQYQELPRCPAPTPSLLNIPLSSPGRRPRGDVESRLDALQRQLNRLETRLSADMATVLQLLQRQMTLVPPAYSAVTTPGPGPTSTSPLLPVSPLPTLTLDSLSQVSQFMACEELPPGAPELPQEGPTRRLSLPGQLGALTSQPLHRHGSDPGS

Row | SMILES | hERG current change (%, negative = inhibition) at 10uM
1 | CCOC(=O)N1CCC(NS(=O)(=O)c2cc3c(cc2C)NC(=O)CO3)CC1 | -7.84%
2 | CC1(C)Cc2cccc(OCC(=O)OCC(=O)c3ccccc3)c2O1 | 1.43%
3 | Cc1ccc(N(CC(=O)NCC(O)c2ccccc2)S(=O)(=O)c2ccc(C)cc2)cc1 (stereo not shown) | -65.9%
4 | O=C(Nc1ccc(Cl)c(Cl)c1)C1C2C=CC3(O2)C1C(=O)N(CCN1CCCCC1)C3C(=O)NC1CCCCC1 (stereo not shown) | -60.8%
5 | COC(=O)c1cc(S(=O)(=O)NCC2CCN(Cc3cccc(F)c3)CC2)cn1C | -18.5%
6 | Cc1cccc(N2CCN(C(=O)c3nn(C)c4c3CS(=O)(=O)c3ccccc3-4)CC2)c1C | -33.4%
7 | CC1CCN(C(=O)CN2C(=O)C(=O)N(C(C)C)C2=O)c2ccccc2S1 (stereo not shown) | -4.64%
8 | Cc1ccccc1-c1nc(CN2CCC(C(=O)NCc3cccs3)CC2)c(C)o1 | -70.5%
9 | COc1ccc(OCC(=O)Nc2ccc3c(c2)nc(CCNC(C)=O)n3C)cc1 | 13.1%
10 | COc1ccc(Cl)cc1N1C(=O)C2CCCN2C1c1ccccc1F (stereo not shown) | -0.486%
11 | COc1ccc(CNC(=O)[C@H](C)NC(=O)C2CCN(C(=O)[C@@H](N)CCSC)CC2)cc1 | 5.47%
12 | CCOC(=O)C1CCCN(Cc2ccc(O)c(OC)c2)C1 (stereo not shown) | -6.59%
13 | CC(C)N(CC#CC(O)(c1ccccc1)c1ccccc1)C(C)C | -70.4%
14 | Cc1cc2c(C)nc(N/N=C/c3ccc(F)cc3)nc2o1 | -52.7%
15 | Cn1cc(C(O)CN2CCCCC2)c2ccccc21 (stereo not shown) | 9.26%
16 | CCCCN(C)C1CCN(C(=S)Nc2ccc(OC)cc2)CC1 | -26%
17 | COc1ccc(/C=N\NC(=O)c2ccc(-c3ccccc3)cc2)cc1COC(C)=O | -0.748%
18 | Cc1noc(/C=C/N(C)C)c1S(=O)(=O)N1CCCC(C(=O)N2CCc3ccccc32)C1 (stereo not shown) | 13%
19 | O=C(CSc1ccc2nnc(-c3ccccn3)n2n1)NCc1ccco1 | -63.1%
20 | COc1ccc(Br)cc1CNC(C)c1ccccc1 (stereo not shown) | -19.8%
21 | CCCCCc1nnc(NC(=O)C2CCCO2)s1 (stereo not shown) | -1.64%
22 | COc1ccc(CNC(=O)CCC(=O)N2CCN(C(C)=O)CC2)cc1 | 14.3%
23 | Cc1ccsc1C(=O)NNC(=O)c1csc(N2CCOCC2)n1 | 12.7%
24 | COc1cc(NC(=O)c2ccc(C)cc2C)ccc1NC(=O)c1cc2ccccc2o1 | 6.61%
25 | Cc1ccc(S(=O)(=O)n2c(CN3CCCC(C)C3)nc3ccccc32)cc1 (stereo not shown) | -14.6%
26 | CCCc1c(C)nc(N2CCN(c3ccccc3OC)CC2)[nH]c1=O | 25.2%
27 | COc1ccccc1CNC(=O)C/C(C)=N/NC(=O)COc1ccc(C)cc1Br | -63.9%
28 | O=C(c1ccc(NS(=O)(=O)c2ccccc2)cc1)N1CCCCCC1 | -11.9%

Row | SMILES | hERG current change (%, negative = inhibition) at 10uM
29 | CC(C)NC(=O)C1CCN(C(=O)c2cc3sccc3n2Cc2ccc(F)cc2)CC1 | -3.2%
30 | Cc1ccc(-n2c(=O)[nH]c3c(C(N)=O)nc(C(C)C)nc32)cc1 | 15.1%
31 | COc1cc(C(=O)NCCOc2cc(C)cc(C)c2)c(Br)c(OC)c1OC | -18.4%
32 | N#Cc1nc(-c2ccccc2F)oc1NCc1cccc2c1OCO2 | -24.9%
33 | O=C(NC1CCN(Cc2ccccc2)CC1)c1ccc(CS(=O)c2ccc(F)cc2)o1 (stereo not shown) | -22.4%
34 | CCN(CC(=O)NCc1ccc(Cl)cc1)C(=O)CCC(=O)c1ccc(C)cc1 | -66.5%
35 | O=C(CSc1nc(=O)n2ccccc2n1)NCc1ccc2c(c1)OCO2 | -37.8%
36 | Cc1ccc(C(C)C)c(OCC(=O)N2CCN(Cc3nc4cc([N+](=O)[O-])ccc4n3C)CC2)c1 | -65.8%
37 | Cc1cc(C)n(CC(=O)N2CCCC(N3CCN(Cc4ccc5c(c4)OCO5)CC3)C2)n1 (stereo not shown) | -14.2%
38 | Cc1noc(C)c1COc1ccc(C(=O)OCc2nnc(-c3ccc(Cl)cc3)o2)cc1 | 10.1%
39 | COc1ccc(C)cc1-n1c(SCC(=O)Nc2cccc(C(=O)O)c2)nc2ccccc2c1=O | 12%
40 | c1ccc2c3c([nH]c2c1)-c1[nH]ncc1CC3 | 1.38%
41 | Cc1ccccc1CN1CCN(C(=O)c2ccco2)CC1.O=C(O)C(=O)O | 7.41%
42 | COC(=O)Cn1cnc2c(C#N)c3n(c2c1=O)CCCCC3 | -8.01%
43 | COc1ccc(Cl)cc1NC(=O)C1(c2cccs2)CCOCC1 | -17.8%
44 | CCCCn1c(CN2CCN(c3ccccc3)CC2)nc2c1c(=O)n(C)c(=O)n2C | -45.7%
45 | CN(C)c1ccc(C2C3C(=O)NC(=O)C3ON2c2ccc(Cl)cc2)cc1 (stereo not shown) | -64%
46 | O=[N+]([O-])c1cccc(CN2CC=C(c3ccc(F)cc3)CC2)c1 | -39.2%
47 | O=C(Cc1ccccc1)N1CCC(C(=O)N2CCN(c3ccc(F)cc3)CC2)CC1 | -56.6%
48 | C=CCNC1=C(Cl)C(=O)c2ccccc2C1=O | 4.26%
49 | CCCCn1c(SCn2nnc3ccccc3c2=O)nc2cc(S(N)(=O)=O)ccc21 | -34.5%
50 | C=CCOCCN(CCOCC=C)C1=NS(=O)(=O)c2ccccc21 | 12.5%
51 | O=C(COc1ccccc1)Nc1c(C(=O)N2CCC(N3CCCCC3)CC2)oc2ccccc12 | -69%
52 | CC(=O)c1cc2ccccc2oc1=O | 2.96%
53 | [N-]=[N+]=CC(=O)CNC(=O)[C@@H](Cc1ccccc1)N1C(=O)c2ccccc2C1=O | 6.66%
54 | Oc1ccccc1OCc1nc2ccccc2s1 | -13.7%
55 | CC(C)(C)c1ccc(OCCC(=O)OCC(=O)NC(=O)NC2CCCC2)cc1 | 10.7%
